{"source": "ChEMBL document CHEMBL3988442", "about": "“University of Dundee, Small-Polar-MMV Screening Library” (2021)", "note": "Hit rate of the full screen: of about 69,000 compounds, about 950 (1.4%) showed an effect of 50% or more. For the sample, strong results were picked, then their nearest neighbours and some compounds at random.", "data": [{"test_system": "Mycobacterium tuberculosis", "assay": "Cornell M. t heat shock assay; note: in the data most compounds retested in dose-response had high values", "assay_type": "functional, organism-based", "set-up": "dose or concentration left out as unconfirmed", "units": {"Percent Effect": "%"}, "values": [{"smiles": "Cc1nccn1Cc1cccc(CNC(=O)c2ccn(C)c(=O)c2)c1", "Percent Effect": -21.74}, {"smiles": "O=C(O)C(F)(F)F.O=C(c1ccno1)N1CC[C@@H]2O[C@@H](COCCN3CCCC3)CC[C@@H]21", "Percent Effect": -5.47}, {"smiles": "CC[C@@H]1N(Cc2nccs2)CCC[C@]12CCC(=O)N2C.O=C(O)C(F)(F)F", "Percent Effect": -9.457}, {"smiles": "COCCOc1ccc(NC(=O)C2CC(=O)N(C)C2)cn1", "note": "(stereo not given)", "Percent Effect": 4.167}, {"smiles": "CC(CS(C)(=O)=O)NCc1cc(Cl)ccc1F", "note": "(stereo not given)", "Percent Effect": -12.53}, {"smiles": "Cc1ccccc1CS(=O)(=O)c1nnc(C(C)NC(=O)OC(C)(C)C)o1", "note": "(stereo not given)", "Percent Effect": 89.48}, {"smiles": "COc1ccc2c(c1)CN(C)C(=O)CCN2CC(O)C(C)(C)C", "note": "(stereo not given)", "Percent Effect": 46.8}, {"smiles": "Cl.NCCc1cc(N2CCOCC2)nc(NC2CC2)n1", "Percent Effect": -1.001}, {"smiles": "CCN(CC)CC1CN(Cc2cccc(C#N)c2)Cc2nccn2C1.O=C(O)C(F)(F)F.O=C(O)C(F)(F)F", "note": "(stereo not given)", "Percent Effect": -22.76}, {"smiles": "CC1(C)CC(=O)N(CC(=O)Nc2ccon2)c2ccccc21", "Percent Effect": 77.91}, {"smiles": "CN(C)C(C)(C)CNC(=O)C(C)(C)c1ccccc1F", "Percent Effect": 97.79}, {"smiles": "CC(C)NC(=O)c1sc2ccccc2c1[C@H]1CC[C@H](CN)CC1.Cl", "Percent Effect": 6.071}, {"smiles": "Cc1ccc2c(n1)N(CC1CC1)CCN(C(=O)c1ccncc1F)C2.O=C(O)C(F)(F)F.O=C(O)C(F)(F)F", "Percent Effect": -13.11}, {"smiles": "CC(C)c1nc(CN2CCC(CO)CC2)cs1", "Percent Effect": 17.89}, {"smiles": "Cn1cc(C2COC3(CCN(C(=O)Cc4ccccc4)CC3)C2)cn1", "note": "(stereo not given)", "Percent Effect": 32.13}, {"smiles": "CS(=O)(=O)N1C[C@H]2CC[C@@H]1CN(Cc1ccncc1)C2", "Percent Effect": -0.4425}, {"smiles": "Cn1cc(N2CC3(CCN(Cc4nccs4)CC3)OCC2=O)cn1.O=C(O)C(F)(F)F", "Percent Effect": -26.5}, {"smiles": "Nc1ccnc(-c2cc(NC3CCNCC3)nc3[nH]ccc23)c1", "Percent Effect": 14.8}, {"smiles": "Cc1nnc(SCc2ccccn2)s1", "Percent Effect": 4.26}, {"smiles": "Cc1nc(CN2CCO[C@@H]3CN(Cc4ccccn4)CC[C@@H]3C2)cs1.O=C(O)C(F)(F)F.O=C(O)C(F)(F)F", "Percent Effect": -0.9653}, {"smiles": "Cc1cccc(C(=O)N2CCn3cnc(COCC4CC4)c3C2)c1", "Percent Effect": 29.98}, {"smiles": "Cn1cccc1C1CCCN1Cc1noc(C(C)(C)C)n1", "note": "(stereo not given)", "Percent Effect": -40.09}, {"smiles": "CN(C)C(=O)CC1CC2(CCN(CC3CC3)CC2)Oc2ccccc21.O=C(O)C(F)(F)F", "note": "(stereo not given)", "Percent Effect": 11.01}, {"smiles": "O=C(Cc1cccc(F)c1F)NS(=O)(=O)c1ccc(Cl)cc1F", "Percent Effect": -11.18}, {"smiles": "CN(Cc1noc(C2CC2)n1)C1CCN(CCc2cnn(C)c2)C1", "note": "(stereo not given)", "Percent Effect": -5.5}, {"smiles": "CS(=O)(=O)N1CCN(c2ccc3ccc(C(=O)NC4CC4)cn23)CC1", "Percent Effect": 20.39}, {"smiles": "CC(OCC1CC1)C(=O)Nc1nccn1Cc1ccccc1", "note": "(stereo not given)", "Percent Effect": 81.58}, {"smiles": "O=C(Nc1ccccn1)C1(n2cnnn2)CCCCC1", "Percent Effect": 4.562}, {"smiles": "Fc1cnc(N2CCCn3cnc(COc4cccnc4)c3C2)nc1.O=C(O)C(F)(F)F", "Percent Effect": 9.371}, {"smiles": "COc1cc(C)sc1C(=O)NCCNc1ccccc1", "Percent Effect": 57.16}, {"smiles": "COC1COC2(CCN(Cc3cccc(Cl)c3)CC2)C1.O=C(O)C(F)(F)F", "note": "(stereo not given)", "Percent Effect": -14.26}, {"smiles": "CC(NCCn1cccn1)c1ccccc1F", "note": "(stereo not given)", "Percent Effect": -16.32}, {"smiles": "COc1ccc(CN2C[C@@H](N(C)Cc3ccco3)[C@H]3OCCC[C@H]32)cc1.O=C(O)C(F)(F)F.O=C(O)C(F)(F)F", "Percent Effect": 2.974}, {"smiles": "Cc1cc(N(C)C)nc(C2CCNC2)n1.Cl.Cl", "note": "(stereo not given)", "Percent Effect": -43.84}, {"smiles": "Cc1ccc(CN2CC[C@H](c3nnc(COc4ccc(F)cc4)o3)C2)o1", "Percent Effect": 102.2}, {"smiles": "CCOc1cccc2c1OCC(=O)N(c1ccc(N(C)C)cc1)C2", "Percent Effect": 78.25}, {"smiles": "NC(=O)CN1CCC(c2csc(Nc3cnccn3)n2)CC1", "Percent Effect": -13.81}, {"smiles": "C[C@H](N)Cn1nc(-c2cccs2)oc1=O.Cl", "Percent Effect": -14.47}, {"smiles": "CCOC(=O)CNC(=O)c1cccnc1Oc1ccc(Cl)cc1", "Percent Effect": -21.74}, {"smiles": "CSCC(=O)Nc1ncn(Cc2cccc(Br)c2)n1", "Percent Effect": -31.04}, {"smiles": "CC(C)C(=O)N1CCN(C(=O)c2cscn2)[C@H]2CS(=O)(=O)C[C@H]21", "Percent Effect": 73.31}, {"smiles": "CCC(NC(=O)Nc1ccc(OC)c(C)c1)c1noc(C)n1", "note": "(stereo not given)", "Percent Effect": 14}, {"smiles": "COC[C@@H]1CCC[C@@]12CN(Cc1ccc(C)s1)CCO2.O=C(O)C(F)(F)F", "Percent Effect": -18.91}, {"smiles": "COc1cc(C(=O)NS(=O)(=O)c2cc(Cl)sc2Cl)ccc1OC(F)F", "Percent Effect": -14.59}, {"smiles": "COCCN1CCC2(CC1)CC(OCC1CC1)c1ccc(C)cc12", "note": "(stereo not given)", "Percent Effect": 53.27}, {"smiles": "COCC1CN(Cc2ccc3c(c2)OCO3)Cc2ncn(C)c21.O=C(O)C(F)(F)F.O=C(O)C(F)(F)F", "note": "(stereo not given)", "Percent Effect": -21.56}, {"smiles": "CN(C)CCN(C)C(=O)Cn1cccc2cc(-c3ccc(F)cc3)nc1-2", "Percent Effect": 93.82}, {"smiles": "COCCN1CCCn2c(nc(CNC(=O)COC)cc2=O)C1.O=C(O)C(F)(F)F", "Percent Effect": 37.74}, {"smiles": "CC(C)C(=O)Nc1ccc2c(c1)ncn2CC(=O)NCCN(C)C", "Percent Effect": -3.322}, {"smiles": "Cc1ccc(CNC(CN2CCN(C)CC2)c2ccccc2)cc1C", "note": "(stereo not given)", "Percent Effect": 7.265}, {"smiles": "O=C1CN(Cc2nnc(-c3ccc(Br)cc3)o2)CCN1", "Percent Effect": 1.317}, {"smiles": "Cc1ccc2c(c1)CN(C(=O)c1ccncc1)C(CN(C)C)CO2.Cl", "note": "(stereo not given)", "Percent Effect": -12.12}, {"smiles": "O=C(NCC1CCCCC1)N1C[C@H]2C[C@H](C(=O)N3CCCC3)[C@@H](C1)O2", "Percent Effect": -29.22}, {"smiles": "COc1cc(C(=O)Nc2nc(C)no2)cc(Cl)c1OC", "Percent Effect": 101}, {"smiles": "CC[C@H]1CN2CC[C@H]1C[C@@H]2CNCc1ccc(OC(F)(F)F)cc1", "Percent Effect": 100.5}, {"smiles": "O=S(=O)(NCCCN1CCCC1)c1cc(F)cc(F)c1", "Percent Effect": -10.46}, {"smiles": "CC(=O)N1CCN(C(=O)c2ccc(-c3cccc(C)c3)[nH]c2=O)CC1", "Percent Effect": 14.72}, {"smiles": "CN(C)C(=O)COC[C@@H]1CC[C@H]2[C@H](CCN2c2ccccn2)O1.O=C(O)C(F)(F)F", "Percent Effect": -1.761}, {"smiles": "CC(=O)Nc1cc(C2CC2)nn1-c1nc(C)c(C)c(=O)[nH]1", "Percent Effect": 27.84}, {"smiles": "CC/N=c1\\nc(NCC)nc2n1C(O)(Nc1cccc(C)c1C)CS2", "note": "(stereo not given)", "Percent Effect": 59.58}, {"smiles": "Cc1c[nH]c(C(=O)N2C[C@H]3CC[C@@H]2CN(Cc2cscn2)C3)n1", "Percent Effect": 2.551}, {"smiles": "c1cc(-c2ccc3c(c2)CCC32CCNCC2)ccn1", "Percent Effect": -56.04}, {"smiles": "Cc1ccc(CNC(c2ccccc2)c2nccn2C)cc1.Cl", "note": "(stereo not given)", "Percent Effect": 106.1}, {"smiles": "O=C(O)C(F)(F)F.O=C(O)C(F)(F)F.O=C1COC2(CCN(Cc3ccncc3)CC2)CN1c1ccccc1", "Percent Effect": -2.605}, {"smiles": "Br.CCOc1ccc(N(CC(=O)c2ccccc2)C2=NCCCCC2)cc1", "Percent Effect": 104.1}, {"smiles": "Cc1noc(C)c1CCC(=O)N1CCN(CCn2cccn2)CC1", "Percent Effect": -5.618}, {"smiles": "Cc1ccc2c(c1)C(NC1CC1)CC21CCNCC1.Cl", "note": "(stereo not given)", "Percent Effect": -15.52}, {"smiles": "CS(=O)(=O)c1ccc(C(=O)N2CCCC(n3ccnc3)C2)cc1", "note": "(stereo not given)", "Percent Effect": 8.305}, {"smiles": "Cc1ccccc1C1CCN(CCNC(=O)CS(C)(=O)=O)C1", "note": "(stereo not given)", "Percent Effect": -16.65}, {"smiles": "CC(Cn1cccn1)NCc1nc(-c2ccccc2Cl)no1", "note": "(stereo not given)", "Percent Effect": 1.662}, {"smiles": "OC(CN1CCN(CC2CCCCC2)CC1)c1ccccc1", "note": "(stereo not given)", "Percent Effect": 50.33}, {"smiles": "CN(C)CCCNC(=O)c1ccc(N(C)S(C)(=O)=O)cc1Cl", "Percent Effect": 4.922}, {"smiles": "COc1cc(CN2CCCC2)ccc1Oc1ncccc1C(F)(F)F", "Percent Effect": -12.36}, {"smiles": "COc1ccc(CN2C[C@@H](OCc3ccccn3)[C@H]3COC[C@H]32)cc1.O=C(O)C(F)(F)F.O=C(O)C(F)(F)F", "Percent Effect": -14.6}, {"smiles": "Cc1cnn(CC2CCCCN2CC(=O)Nc2c(C)n[nH]c2C)c1", "note": "(stereo not given)", "Percent Effect": -5.895}, {"smiles": "CCN(C(=O)c1nc2c(s1)CCCN2Cc1ccccc1)C(C)C", "Percent Effect": 52.41}, {"smiles": "O=C(CCn1c(=O)oc2ccccc21)NCC(O)c1ccc(F)c(F)c1", "note": "(stereo not given)", "Percent Effect": 64.78}, {"smiles": "CN(C)CCN1C(=O)CCC12CCCN(C(=O)N(C)C)CC2.O=C(O)C(F)(F)F", "note": "(stereo not given)", "Percent Effect": -13.38}, {"smiles": "Cc1noc([C@@H]2C[C@H]3OCC[C@H]3N(S(=O)(=O)c3cccnc3)C2)n1.O=C(O)C(F)(F)F", "Percent Effect": -33.58}, {"smiles": "c1ccc2nc(N3CCOC(Cn4cccn4)C3)cnc2c1", "note": "(stereo not given)", "Percent Effect": -17.06}, {"smiles": "Cc1[nH]nc2ncc(C(=O)N3CCN(CC(C)O)CC3)cc12.Cl", "note": "(stereo not given)", "Percent Effect": -10.49}, {"smiles": "CC(=O)N1CCc2c(nc(N(C)C)nc2NC(C)Cc2cccs2)C1", "note": "(stereo not given)", "Percent Effect": 23.93}, {"smiles": "Cc1cc(F)ccc1-c1ccccc1CC1CNCCNC1=O.Cl", "note": "(stereo not given)", "Percent Effect": 10.68}, {"smiles": "CC(C)(C)c1n[nH]cc1CNC1CCC(C(F)(F)F)CC1.Cl", "note": "(stereo not given)", "Percent Effect": -43.27}, {"smiles": "FC(F)(F)c1ccc2nc([C@H]3CCN(C4CCC4)C3)[nH]c2c1", "Percent Effect": 17.31}, {"smiles": "Cn1cccc1C(=O)N1CCO[C@@H]2CN(Cc3nccs3)C[C@@H]2C1.O=C(O)C(F)(F)F", "Percent Effect": -1.358}, {"smiles": "COc1ccc(NC(=O)C2OC(c3cccs3)=NN2C(C)=O)cc1", "note": "(stereo not given)", "Percent Effect": 19.1}, {"smiles": "Cn1cncc1C(=O)N1CCOC2(COCCN(CC3CC3)C2)C1.O=C(O)C(F)(F)F", "note": "(stereo not given)", "Percent Effect": 41.2}, {"smiles": "Cn1nccc1-c1nnn2c1COCC(CNC1CCOCC1)C2.O=C(O)C(F)(F)F.O=C(O)C(F)(F)F", "note": "(stereo not given)", "Percent Effect": 3.559}, {"smiles": "CCCS(=O)(=O)NCc1ncc(C)c(OC)c1C", "Percent Effect": 51.82}, {"smiles": "Cc1cnccc1CN1CC[C@@](C)(O)[C@H](Oc2cccc(F)c2)C1", "Percent Effect": -11.46}, {"smiles": "CCC(=O)N1CCc2[nH]cnc2C12CCN(C(=O)CCS(C)(=O)=O)CC2", "Percent Effect": 77.54}, {"smiles": "Cc1ccc(CN(CCCO)Cc2nc3ccccc3[nH]2)s1", "Percent Effect": -17.57}, {"smiles": "NC[C@H]1CC[C@H](C(NC(=O)c2ccccc2)c2ccccn2)CC1", "note": "(stereo not given in full)", "Percent Effect": 15.73}, {"smiles": "CC(=O)N1CCC[C@@H](NCc2c[nH]c3ccccc23)[C@@H]1c1ccc(C)s1.Cl", "Percent Effect": 67.48}, {"smiles": "Cc1cnn(CC2CCCCN2Cc2ncc(C(C)(C)C)o2)c1", "note": "(stereo not given)", "Percent Effect": -8.099}, {"smiles": "Cc1cc(NCCN)nc(-c2ccccc2O)n1", "Percent Effect": 74.35}, {"smiles": "CC(=O)N1N=C(c2ccco2)OC1C(=O)N(C)CCc1ccccc1", "note": "(stereo not given)", "Percent Effect": -2.033}, {"smiles": "O=C(O)C(F)(F)F.O=C(O)C(F)(F)F.O=C1CC[C@H]2[C@H](CCN2Cc2ccccn2)N1CC1CCOCC1", "Percent Effect": -34.7}, {"smiles": "Cl.Cn1cc(C(=O)NCc2cncc3c2CCN(S(C)(=O)=O)C3)cn1", "Percent Effect": 36.5}]}]}
